# Sampled rows, rich in hits. Any-hit rate of the full collection: about 6.5%.
# VACV Venus inh: inhibitors of vaccinia virus (Venus reporter); Vaccinia virus Venus reporter expression, fluorescence; Potency, µM (series often up to 36.5 µM), for the others: at the top dose activity change, negative = inhibition, hits mostly inhibitors; AID 720580; 0.46% of 330,000 active; calls by dose curve; tested in A549 cells; note: potency is the fitted concentration of half-maximal effect; nearly all actives have a fitted effect of over 30% in size
# VACV mCherry inh: vaccinia inhibition (mCherry reporter) | Vaccinia virus mCherry reporter infection, fluorescence | Potency, µM (top dose mostly 36.5 µM), without a hit: at the highest dose activity change, negative = inhibition, most hits filed as inhibitors | 0.63% of 310,000 active; calls by dose curve; tested in A549 cells; note: potency is the fitted concentration of half-maximal effect; nearly all actives have a fitted effect of over 35% in size
# FMDV antiviral: antivirals against foot and mouth disease virus; FMDV antiviral cell-based qHTS; Potency, µM (top dose mostly 57.9 µM), for the others: at the highest dose activity change, negative = inhibition, actives largely listed as inhibitors; 1.2% of 410,000 active; AID 1159524; calls by dose curve; tested in HEK293T cells; note: read-out not given here; potency is the fitted concentration of half-maximal effect; nearly all actives have a fitted effect of over 45% in size
# Lassa entry inh: blocks Lassa virus binding to or entry into cells | Lassa virus pseudotype entry inhibition, cell reporter | Potency, µM (series often up to 37.9 µM), inactives show at the top dose activity change, negative = inhibition, hits mostly inhibitors | 1.2% of 300,000 active | AID 540256; calls by dose curve; tested in HEK293 cells; note: potency is the fitted concentration of half-maximal effect; nearly all actives have a fitted effect of over 50% in size
# HCMV antiviral: blocks human cytomegalovirus replication | HFF cells, HCMV-luciferase reporter, 72 h; hits give low values | activity change, negative = inhibition, % at 57.5 µM | 4.5% of 410,000 active; in the data active = activity change below about -60%; inconclusive = no clear call, values can overlap the other calls; inactive = above about -39%
#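 Compounds were evaluated in HFFs infected with an HCMV luciferase reporter virus (MOI 1 PFU/cell). Luciferase in lysates collected 72 h post infection served as the replication measure.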
# MARV entry inh: inhibitors of Marburg virus binding or cell entry. Marburg virus pseudotyped entry inhibition, cell reporter. 1.8% of 300,000 active. Potency, µM (titrated, usually from 37.8 µM), for inactives: at the highest dose activity change, negative = inhibition, usual class: inhibitors; calls by dose curve; tested in HEK293 cells; note: potency is the fitted concentration of half-maximal effect
# Starred values were filed as active, the others as inactive; i = inactive; ? = inconclusive; . = no result given; [ ] = another dose, or the depositor's remark. % is set by controls: 0 for no effect and ±100 for the full control effect.
SMILES,VACV Venus inh,VACV mCherry inh,FMDV antiviral,Lassa entry inh,HCMV antiviral,MARV entry inh
COC(=O)Cc1ccc(NC(=O)c2ccc(C(C)(C)C)cc2)cc1,.,.,10µM*,6.5µM*,-93*,?
N#Cc1ccc(CSc2nnc(-c3cccc(S(=O)(=O)N4CCCCC4)c3)o2)cc1,?,.,-28%,?,-66*,?
CCOC(=O)Cc1csc(NC(=O)COc2ccc(N(C)S(=O)(=O)c3ccc(C)cc3)cc2)n1,-6%,-15%,18µM*,-21%,17,?
CC(C)CNC(=O)c1cn(C2CCN(Cc3nc4ccccc4s3)CC2)nn1,0%,i,-10%,.,.,.
C=C1C=C(C(F)F)n2ncc(C(=O)NCc3ccc(Cl)cc3Cl)c2N1,-13%,-21%,.,.,.,.
Cc1ccc(C(=O)NNC(=O)CCCN2C(=O)/C(=C/c3ccccc3Cl)SC2=S)cc1,-4%,i,?,?,?,11µM*
CCOC(=O)c1cccn1C1C(=O)N(Cc2ccc(Cl)nc2)c2ccc(F)cc21 (configuration not stated),.,.,.,.,9,.
COc1ccc(O)c(/C=N/NC(=O)c2ccc(OCc3cccc(Br)c3)cc2)c1,.,.,-21%,?,-97*,?
CCOc1ccc(CNC(=O)c2cc3cc(S(=O)(=O)N4CCCCC4)ccc3n2C)cc1,-27%,-27%,?,?,-68*,.
COc1cc2oc(=O)c3c4c(cc5ccc(c1CCN(C)C)c2c53)OCO4,.,.,-6%,.,.,.
CCN(CC)Cc1c(C(=O)N/N=C/c2ccco2)nnn1-c1nonc1N,.,.,2%,.,9,.
CC(C)N(Cc1ccccc1)C(=O)C1CCCN(c2ncnc3c2nc2n3CCCCC2)C1 (configuration not stated),.,.,?,.,-60*,.
COc1ccc(-c2nnc(N3CCC(C)CC3)c3ccccc23)cc1,-11%,-9%,0%,-2%,-63*,-4%
CCC(=O)N1c2ccccc2CC1C(=O)NCCc1ccc(OC)c(OC)c1 (configuration not stated),-5%,1%,25%,5%[46.1 µM],14,.
CN(C)CCCNc1cc(C(C)(C)C)nc2c(-c3ccc(Cl)cc3)cnn12,-5%[7.34 µM],i[7.34 µM],1%,?,-103*,?
Cc1[nH]nc2nc(SCC(=O)NC3CCCCC3)n(-c3ccc(Br)cc3)c(=N)c12,.,.,?,.,-89*,.
CC(O)(c1cccnc1)c1nc(/C=C/c2ccccc2)cs1 (configuration not stated),-11%,-24%,?,.,-83*,.
OCCNc1ncnc2c1ncn2[C@H]1CN(Cc2ccc(-c3ccccc3)cc2)C[C@@H](CO)O1,-11%,6%,?,.,.,.
CN1C(c2ccccc2)CC(C)(O)CC1c1ccccc1 (configuration not stated),.,.,.,.,-33,.
Clc1cccc(-c2nc(-c3ccccn3)no2)c1,-17%,-19%,?,1.8µM*,-8,?
Cc1occc1C(=O)N/N=C/C=C\c1ccccc1[N+](=O)[O-],0%,-6%,26%,5%,-75*,26%[46.1 µM]
Cc1c(C(=O)Nc2ccc3oc(-c4cccnc4)nc3c2)oc2ccccc12,.,.,-13%,18µM*,-67*,-19%
O=C(/C=C/c1ccc(Cl)cc1Cl)N1CCN(c2ccc([N+](=O)[O-])c(N3CCOCC3)c2)CC1,-7%,15%,?,-5%,?,-15%
NC1(C(=O)O)CSSC1,?,?,-1%,?,-80*,?
Cc1ccc(N2CCn3c2nc2c3c(=O)n(CCCc3ccccc3)c(=O)n2C)cc1C,-4%,-11%,-10%,2%[46.1 µM],-22,.
COc1cc(COCC(O)CN2CCN(CCN3C(=O)c4cccc5cccc(c45)C3=O)CC2)cc(OC)c1OC (configuration not stated),?,-23%,?,-10%,-76*,?
CCCOC(=O)c1ccc(NC(=O)COC(=O)C2CCN(c3ccc(C(F)(F)F)cn3)CC2)cc1,.,.,22%,.,62,.
CSc1nnc2c(n1)OC(c1cccc(O)c1Cl)Nc1ccccc1-2 (configuration not stated),9%,-1%,-7%,7%[46.1 µM],28,2%[46.1 µM]
C=Cc1ccc(Cn2c(C(=O)O)c(CNCc3cc(OC)ccc3OC)c3ccc(C)cc32)cc1,-12%,-14%,0%,-3%[46.1 µM],-104*,.
COc1ccc(Br)cc1/C=N/Nc1cccc(C(=O)O)c1,1%,-24%,36%,20%,79,19%
